KKLEB cytotox = CF airway cell cytotoxicity counter-screen; KKLEB CF airway cells viability, ATPlite luminescence, overnight; hits give low values; cells stimulated with P. aeruginosa culture filtrate; activity change (cytotoxicity), % at 5 µM; actives 0.36% (n = 360,000);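 active = corrected activity change at or below -50% at 5 µM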
TROY NFkB inh = inhibitors of TROY-dependent NF-kB signaling; Q293 LMP1-TROYcd NF-kB luciferase reporter, 4 h; inhibition, % at 10 µM; actives 0.98% (n = 360,000); AID 1347056;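 active = compounds whose plate-normalised and pattern-corrected inhibition of the luciferase reporter signal at the single screening dose is 50% or more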
EWS-Fli block = inhibitors of EWS/Fli oncoprotein transcriptional activity | inhibition, % at 12.6 µM | AID 651661 | actives 0.67% (n = 350,000) | A673 NR0B1-luciferase reporter, viability-normalised;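 active = mean inhibition of at least 50% after viability correction, with every replicate also passing that limit; inconclusive = mean reaches 50% but only one of two replicates passes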;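 note: firefly luciferase signal divided by Alamar Blue viability fluorescence both relative to DMSO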
LGR2 inh = inhibitors of bursicon-induced Drosophila LGR2 receptor cAMP signaling; HEK293 LGR2, CRE-luciferase, bursicon-stimulated, 4 h; inhibition, % at 9.99 µM; actives 0.35% (n = 380,000);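 active = drop in luminescence signal, shown as inhibition above about 50% in the replicate tests, limit read from the data, passing the limit was not always enough; inconclusive = probably only some replicates passing the limit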;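 note: agonist challenge used bursicon conditioned medium at about half maximal strength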
TWEAK Fn14 block = blocks TWEAK-Fn14 interaction in a reporter cell assay. actives 2% (n = 360,000). inhibition, % at 10 µM. TWEAK-stimulated Fn14 reporter cells, luciferase luminescence, 8 h; in the data active = inhibition above about 50%
CF NFkB inh = cystic fibrosis NF-kB activation inhibition | actives 0.86% (n = 360,000) | inhibition, % at 5 µM | KKLEB NF-kB-GFP reporter, PAF-induced, GFP fluorescence overnight;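 active = at least 50% inhibition at 5 µM, scaled per plate between neutral and stimulator controls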;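 note: PAF is a Pseudomonas aeruginosa culture filtrate used as stimulus; plate controls were PAF-stimulated DMSO wells for no effect and unstimulated DMSO wells for full effect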
Active calls of the source: *; ? = inconclusive; · = no result given. An excerpt weighted towards active compounds, which were near 2.6% of everything screened.

SMILES	KKLEB cytotox	TROY NFkB inh	EWS-Fli block	LGR2 inh	TWEAK Fn14 block	CF NFkB inh
COc1ccc(C#Cc2ccc3c(c2)O[C@H](CN(C)C(=O)c2ccccn2)[C@@H](C)CN([C@H](C)CO)S3(=O)=O)cc1	·	·	-1	2	·	·
Cc1ccc(-c2nc3nc4ccccc4nc3n2Cc2ccco2)cc1	-1	74*	·	·	90*	-3
CCCNC(=O)Nc1ccc2c(c1)C(=O)N(C)C[C@H](OC)[C@H](C)CN(C(=O)C1CCCCC1)[C@@H](C)CO2	·	·	10	5	·	·
Cc1ccccc1NCC(=O)N/N=C/C(Br)=C/c1ccccc1	1	20	·	·	58*	2
COc1ccc(CC(=O)Nc2nc3ccccc3[nH]2)cc1	-16	-15	-13	8	-8	10
CC(C)(C)c1ccc(/C=C/C(=O)c2ccc(NC3=NCCCS3)cc2)cc1	-2	10	18	26	61*	24
COc1cc(C(=O)N/N=C/c2ccc(OC(=O)c3cccc(C)c3)cc2)ccc1O	12	51*	-15	-8	-3	-27
CC(=O)NC[C@H]1[C@@H](c2ccc(-c3ccccc3)cc2)[C@@H](CO)N1C(=O)C1CCC1	·	·	-13	5	·	·
O=C(C[C@H]1C[C@@H]2c3cc(NC(=O)C4CCC4)ccc3O[C@@H]2[C@@H](CO)O1)NCc1ccc2c(c1)OCO2	·	·	-6	3	·	·
CCOC(=O)NC(=S)Nc1ccc(OC)cc1	12	-22	-3	-5	-16	10
COc1ccc(NC(=O)N(C)C[C@H]2Oc3c(NC(=O)NC(C)C)cccc3C(=O)N([C@H](C)CO)C[C@H]2C)cc1	·	·	-7	-9	·	·
CCOc1ccc(N(C)S(=O)(=O)c2cc(-c3cc(C)no3)ccc2CC)cc1	2	47	-1	22	72*	8
c1ccc(C(CN2CCOCC2)c2ccccc2)cc1	-7	5	·	·	1	0
Cc1cccc(/C=C/C(=O)c2ccc([N+](=O)[O-])o2)c1	-35	23	63*	101*	61*	90*
CO[C@H]1CN(C)C(=O)c2cc(NC(=O)NC3CCCCC3)ccc2OC[C@H](C)N(C(C)=O)C[C@@H]1C	·	·	-3	-1	·	·
COc1cccc(/C=N/Nc2ccc(S(=O)(=O)O)cc2)c1O	5	-16	·	·	13	6
O=C(/C=C/c1cn(-c2ccccc2)nc1-c1cccnc1)c1ccco1	-6	32	37	48	80*	32
CCCCCCCCCn1ccc(=N)cc1	-48	54*	40	32	37	48
CC(/C=C(\NC(=O)c1ccccc1)C(=O)N=Nc1c(O)[nH]c2ccc(C)cc12)=C\c1ccccc1	-14	-29	·	5	38	53*
O=C(Oc1ccc(Cl)c2cccnc12)c1cccc([N+](=O)[O-])c1	-32	5	18	-1	21	28
COc1ccc(C(=O)Nc2cccc3cccnc23)cc1OC	4	-39	-60	-31	0	-31
COCCn1c(COc2ccc(C)cc2)nc2ccccc21	0	·	·	·	65*	7
COc1ccc(C(=O)CCN2CCCCCC2)cc1	8	1	-2	8	-5	7
Cn1c(=O)[nH]c2nnc(-c3ccc(Cl)c(Cl)c3)nc2c1=O	6	4	-14	36	57*	10
CN1c2ccc(-c3cccc(C#N)c3)cc2[C@H]2[C@H](CCN2C(=O)NC2CCCCC2)[C@H]1CO	·	·	-2	10	·	·
SMILES	KKLEB cytotox	TROY NFkB inh	EWS-Fli block	LGR2 inh	TWEAK Fn14 block	CF NFkB inh
O=C1C(=O)c2cccnc2-c2ncccc21	-83*	66*	42	100*	103*	90*
COc1ccc(Cn2c(C)nc3c(c2=O)c2nc4ccccc4nc2n3Cc2ccco2)cc1	-14	9	45	-18	52*	14
Cc1ccc2nc(-c3ccccn3)oc2c1	-9	-13	·	·	53*	-22
Cc1noc(C)c1NC(=O)N(C)C[C@H]1OCc2ccccc2-c2ccccc2C(=O)N([C@H](C)CO)C[C@@H]1C	·	·	-1	10	·	·
CCOC(=O)c1ccc(N2N=C(C)/C(=C/C=C/c3ccco3)C2=O)cc1	12	5	·	·	18	-38
C[C@@H]1CN([C@H](C)CO)S(=O)(=O)c2ccc(C#CC3CC3)cc2O[C@H]1CN(C)C	·	·	0	4	·	·
Cc1ccc2c(c1)C1CN(C)CCC1N2C(=O)c1cccc(S(=O)(=O)N(C)C)c1 (stereo unspecified)	18	67*	-4	-21	2	1
O=C(c1ccc2c(c1)OCCO2)N1CCCCC1	-1	-8	·	·	15	9
c1ccc(-c2noc(-c3ccno3)n2)nc1	26	-36	-17	-15	0	-6
Cc1cccc(Nc2nc3c(s2)CCCC3)c1	18	-65	·	-118	-30	-7
OC[C@@H]1Nc2ccc(C#Cc3ccccc3)cc2[C@@H]2[C@H]1CCN2Cc1nccs1	·	·	·	-23	·	·
Cc1ccc(N=C2C(=O)Nc3ccccc32)cc1	16	-47	32	-4	-7	0
Cc1ccc(NC(=O)c2noc3c2CCC3)cc1C	-1	15	5	10	56*	-3
Cc1csc2c(N3CCN(C(=O)Nc4ccc(Cl)c(Cl)c4)CC3)ncnc12	-10	63*	4	6	16	-9
Cc1cc(C(=O)CN2C(=O)c3ccccc3S2(=O)=O)c(C)n1-c1ccccc1	-9	0	·	·	94*	8
O=[N+]([O-])c1ccc(Cl)cc1Sc1nc2ccccc2o1	-21	-7	12	21	15	8
Cn1c(CSCc2ccc(Cl)c(Cl)c2)nnc1SCC(=O)Nc1nccs1	6	20	·	·	51*	13
CC1=NN(c2ccccc2)C(=O)/C1=C/C=C/c1ccc(N(C)C)cc1	2	-5	-27	·	10	-15
CCOC(=O)c1c(N)sc(C(=O)Nc2ccc3c(c2)OCO3)c1C	-33	42	·	·	79*	14
Cc1c(C(=O)Nc2cnccn2)oc2ccccc12	-30	-52	-10	-48	-1	-6

Assay outcomes deposited in PubChem BioAssay by several laboratories.
